Experimental data published in PubChem BioAssay (NCI).
This is part of a sample that, as a whole, favours compounds with a hit. Of some 83,000 tested, about 20% had one in any assay.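 Plates (96-well) were seeded with cells, treated with compound at one concentration, and incubated for 48 hours before percent growth was determined.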 Unmarked numbers belong to inactive results. Activity calls are given as the source filed them. Rule for the calls: active = growth percent below 10; inactive = the rest.

How the values were obtained:
Assay in all cases: NCI-60 one-dose screen, 48 h (100 = growth as untreated, 0 = no growth, -100 = all killed)
Details in all cases: 10 µM unless noted
[1] = tested on: DU-145 prostate
[2] = tested on: K-562 leukemia
[3] = tested on: MALME-3M melanoma
[4] = tested on: MDA-MB-231 breast
[5] = tested on: RXF 393 renal
[6] = tested on: SF-268 CNS
[7] = tested on: SF-295 CNS
[8] = tested on: SF-539 CNS
[9] = tested on: UACC-257 melanoma
[10] = tested on: M14 melanoma
[11] = tested on: HCT-15 colon
[12] = tested on: HT29 colon
[13] = tested on: SNB-75 CNS
[14] = tested on: SNB-19 CNS
[15] = tested on: U251 CNS
[16] = tested on: PC-3 prostate
[17] = tested on: SK-MEL-5 melanoma
[18] = tested on: UACC-62 melanoma
[19] = tested on: LOX IMVI melanoma
[20] = tested on: SK-MEL-28 melanoma

| Compound | growth [1] | growth [2] | growth [3] | growth [4] | growth [5] | growth [6] | growth [7] | growth [8] | growth [9] | growth [10] | growth [11] | growth [12] | growth [13] | growth [14] | growth [15] | growth [16] | growth [17] | growth [18] | growth [19] | growth [20] |
| --- | --- | --- | --- | --- | --- | --- | --- | --- | --- | --- | --- | --- | --- | --- | --- | --- | --- | --- | --- | --- |
| COc1cccc(-c2nn(-c3ccccc3)cc2-c2ccnc(-c3cccnc3)c2)c1 | 104% | 81.2% | 83% | 86.8% | 107% | 94.9% | 89.2% | 90.1% | 117% | 92.8% | 89.6% | 96.7% | 93% | 97.6% | 104% | 70.6% | 81.2% | 86.6% | 87.4% | 100% |
| Cc1[nH]c(C2CC(c3ccc(C(F)(F)F)c(F)c3)=NN2C)c(C)c1C(=O)NCC(F)(F)F (stereo not given) | 96.3% | 85.6% | 93.8% | 85.4% | 93.7% | 92.4% | 94.9% | 96.7% | 97.9% | 115% | 92.2% | 102% | 96.9% | 91.9% | 96.8% | 98.1% | 93.6% | 82.3% | 93.1% | 101% |
| COc1ccc2c(c1)c(-c1nc(-c3cn(C)c4ccncc34)cs1)cn2C | -21.9% (active) | -48.9% (active) | -53.6% (active) | -61.2% (active) | -91.7% (active) | 88.5% | 55.3% | 57.4% | 114% | -90.3% (active) | -22.1% (active) | -58.1% (active) | 120% | 20.9% | -74.9% (active) | -17.1% (active) | -22.8% (active) | 107% | -92.3% (active) | 86.8% |
| FC(F)(F)c1cccc(-c2nnn(Cc3cc(-c4cccc(Cl)c4)no3)n2)c1 | 113% | 113% | 97.5% | 117% | 109% | 99.1% | 111% | 102% | 96.3% | 101% | 105% | 103% | 88.9% | 97.7% | 104% | 104% | 101% | 103% | 99.4% | 112% |
| CCNCCNc1c(C)c(-c2ccc(C(F)(F)F)cc2)c(C#N)c2nc3ccccc3n12 | 99.1% | 54.8% | 109% | 90.9% | 90.4% | 80.8% | 91.4% | 82.7% | 79.6% | 56.1% | 78.6% | 77.3% | 57.6% | 78.6% | 78.8% | 76.1% | 87.2% | 92.4% | 82.5% | 103% |
| CSc1nc(CC(C)C)c(C#N)c(=O)n1C | 70.7% | 68.8% | 58.4% | 47.3% | 58.7% | 65.7% | 73.9% | 75.9% | 78.6% | 70.7% | 46.1% | 69.7% | 61% | 82.1% | 81.8% | 62.9% | 70.9% | 53.8% | 68.4% | 68.3% |
| Nc1nc(N)c2c(n1)NC(c1cccc(Nc3ccnc4cc(C(F)(F)F)ccc34)c1)CC(c1ccc(Cl)cc1)=N2 (stereo not given) | 69.5% | 10.5% | 50.8% | 54.4% | 37.6% | 55.2% | 48.4% | 80.8% | 87.3% | 29.7% | 20.3% | 10.6% | 47.9% | 62.8% | 36.7% | 32.4% | 47.2% | 76.3% | 37.5% | 80.7% |
| c1ccc2[nH]c(-c3ccc(-c4nccc5c4[nH]c4ccccc45)cc3)nc2c1 | 67.4% | 3.52% (active) | 90.4% | 30.2% | 44.6% | 52.3% | 75.1% | -40.4% (active) | 81.8% | 72.8% | 38.7% | 4.38% (active) | 64.9% | 55.1% | 24.2% | 85.7% | 62.6% | -24% (active) | 10.8% | 61.3% |
| Oc1ccc(C(c2ccc(O)cc2)c2ccc(Cl)cn2)cc1 | 56.7% | 71.8% | 107% | 77.1% | -57% (active) | 92.4% | 30.9% | 83.4% | 95.5% | 85.5% | 23.2% | 47.9% | -32.5% (active) | 71.9% | 97% | -32.2% (active) | 96.5% | 39.3% | -42.6% (active) | 112% |
| O=C(CSc1nnc(-c2cc(-c3ccc(Cl)cc3)nc3ccccc23)n1-c1ccccc1)Nc1ccc(Cl)cc1 | 107% | 85.1% | 107% | 89.7% | 118% | 94% | 99.5% | 111% | 96.2% | 109% | 97% | 104% | 94.2% | 94.5% | 98.7% | 80.3% | 101% | 87.1% | 95.8% | 103% |
| O=c1[nH]c(CN2CCN(c3ccccc3)CC2)nc2c(Br)cc(Br)cc12 | 114% | 97.6% | 109% | 115% | 101% | 108% | 91.8% | 111% | 96.2% | 113% | 71.5% | 105% | 95.8% | 108% | 101% | 103% | 109% | 84.4% | 99.7% | 108% |
| Nc1nc(N)c2c(n1)NC(c1ccc3c(c1)OCO3)CC(c1cccc(Nc3ccncc3)c1)=N2 (stereo not given) | 106% | 44.3% | 100% | 94.2% | 82.2% | 68.1% | 96.5% | 101% | 67.3% | 83.5% | 98.4% | 61.3% | 66.9% | 94.5% | 80.8% | 50.8% | 90% | 87.6% | 48.5% | 108% |
| Cc1cc(N2CCOCC2)nc(N(CCCNc2ccnc3cc(Cl)ccc23)Cc2ccc3c(c2)OCO3)n1 | 20.3% | -43.7% (active) | -20.5% (active) | -37.1% (active) | -75.6% (active) | 15% | -69% (active) | -75.4% (active) | -31.5% (active) | -61.1% (active) | -31.6% (active) | -61% (active) | -43.3% (active) | 40.6% | -47.6% (active) | 15.9% | -37.2% (active) | -18.4% (active) | -90.8% (active) | -42.6% (active) |
| CCOC(=O)c1c(C)nc2c(c1N)C(=O)C(=O)N2CCc1ccc(OC)c(OC)c1 | 89.7% | 25.6% | 79.1% | 80.4% | 83.8% | 78.7% | 63.3% | 70% | 46.8% | 70.6% | 33.3% | 39.6% | 67% | 84.8% | 57.7% | 58.9% | 44.9% | 64.8% | 76.9% | 80.9% |
| CCOC(=O)CC1CSC(N/N=C/c2ccc(O)cc2)=N1 (stereo not given) | 106% | 99.4% | 97% | 113% | 111% | 96.2% | 99.1% | 95.3% | 108% | 92% | 100% | 106% | 93.4% | 106% | 98.9% | 89.5% | 102% | 102% | 99% | 107% |
